# Data reported in the supplement of paper PMC11577813, “Eurasian spruce bark beetle detects lanierone using a highly expressed specialist odorant receptor, present in several functional sensillum types” (BMC Biology, 2024).
# ± gives the standard deviation of the averaged measurements.
# Columns and labels:
# [1] = tested on: (+)-isopinocamphone A-neuron OSN class; assay: net action potential response of A-neuron (blank-subtracted) (spikes/s (Hz)); higher = stronger excitation; details: 10 µg on filter paper; neuron: A neuron (large spike amplitude)
# Procedure, shortened: (§1)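 Single sensillum recordings with tungsten electrodes were taken from one fixed antenna of live lab-reared adult Ips typographus, with each compound (10 μg in paraffin oil on filter paper in a pipette) given as a 0.5 s pulse at 0.3 L/min into a humidified, charcoal-filtered 1.8 L/min airstream. AutoSpike counts of A-neuron or B-neuron spikes in 0.5 s windows had the pre-stimulus count subtracted. Responses were then converted to spikes/s, blank-subtracted and averaged over 1–4 sensilla.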
# [2] = tested on: (+)-trans-4-thujanol A-neuron OSN class; assay: as above; details: 10 µg on filter paper; neuron: A neuron (large spike amplitude)
# Procedure, shortened: as §1
# [3] = tested on: (5S,7S)-trans-conophthorin A-neuron OSN class; assay: as above; details: 10 µg on filter paper; neuron: A neuron (large spike amplitude)
# Procedure, shortened: as §1
# [4] = tested on: ipsdienol A-neuron OSN class; assay: as above; details: 10 µg on filter paper; neuron: A neuron (large spike amplitude)
# Procedure, shortened: as §1
# [5] = tested on: myrcene A-neuron OSN class; assay: as above; details: 10 µg on filter paper; neuron: A neuron (large spike amplitude)
# Procedure, shortened: as §1
# [6] = tested on: p-cymene A-neuron OSN class; assay: as above; details: 10 µg on filter paper; neuron: A neuron (large spike amplitude)
# Procedure, shortened: as §1
# [7] = tested on: lanierone-responsive B-neuron OSN class (ItypOR36); assay: net action potential response of lanierone B-neuron (blank-subtracted) (spikes/s (Hz)); higher = stronger excitation; details: 10 µg on filter paper, neuron: B neuron (small spike amplitude)
# Procedure, shortened: as §1
# [8] = co-localized A-neuron class: (4S)-cis-verbenol
# [9] = co-localized A-neuron class: (5S,7S)-trans-conophthorin
# [10] = co-localized A-neuron class: (+)-isopinocamphone
# [11] = co-localized A-neuron class: (+)-trans-4-thujanol
# [12] = co-localized A-neuron class: ipsdienol
# [13] = co-localized A-neuron class: myrcene
# [14] = co-localized A-neuron class: p-cymene
Structure (SMILES),net action potential response [1],net action potential response [2],net action potential response [3],net action potential response [4],net action potential response [5],net action potential response [6],"net action potential response [7, 8]","net action potential response [7, 9]","net action potential response [7, 10]","net action potential response [7, 11]","net action potential response [7, 12]","net action potential response [7, 13]","net action potential response [7, 14]"
OCCc1ccccc1 [2-Phenylethanol],7.33 ± 3.1,3.5 ± 4.7,0 ± 1.6,-2.67 ± 3.1,0,2.67 ± 3.1,-4 ± 2,-3 ± 3.8,2 ± 3.5,1 ± 3.5,-3.33 ± 11,2,6 ± 10
"c1ccc2c(c1)CCO2 [2,3-Dihydrobenzofuran]",2 ± 2,-1.5 ± 1.9,1.33 ± 3.1,4 ± 7.2,-6,6.67 ± 5.8,3.33 ± 9.2,-0.667 ± 4.2,0.667 ± 11,2.5 ± 3.4,-3.33 ± 3.1,-2,6 ± 8.7
CC(=O)OC/C=C(\C)CCC=C(C)C [Geranyl acetate],0.667 ± 7,0,2 ± 7.2,–,-4,1 ± 1.4,-2.67 ± 7.6,-2 ± 9.2,-0.667 ± 2.3,-2 ± 4.3,-2 ± 5.3,0,-2 ± 5.7
Cc1ccc(C(C)C)cc1 [p-Cymene],-0.667 ± 2.3,0.5 ± 5.3,3.5 ± 3.4,2 ± 3.5,0,146 ± 65,-3.33 ± 3.1,0.5 ± 2.5,-2 ± 3.5,-1.5 ± 4.4,-1.33 ± 5,4,-3.33 ± 5.8
CC(=O)CC/C=C(\C)CCC=C(C)C [Geranylacetone],2 ± 2,1 ± 4.8,4.67 ± 7,2.67 ± 4.6,-2,3 ± 4.2,-2 ± 2,-2 ± 2,-1.33 ± 4.2,0 ± 4.3,-3.33 ± 5.8,-2,0 ± 2.8
"CC12CCC(CC1)C(C)(C)O2 [1,8-Cineole]",-2.67 ± 2.3,1 ± 3.8,2.67 ± 10,0 ± 5.3,8,13.3 ± 11,4 ± 9.2,-6.67 ± 6.1,0.667 ± 4.2,-1 ± 2.6,0 ± 10,-4,0 ± 5.3
"COc1ccc(C)cc1OC [3,4-Dimethoxytoluene]",0.667 ± 3.1,1.5 ± 3.8,2.67 ± 6.4,–,4,1.33 ± 1.1,5.33 ± 11,0 ± 7.2,1.33 ± 2.3,-1.5 ± 3.4,2 ± 6,2,-2 ± 6.9
C=CC(=C)C[C@@H](O)CC(C)C (racemic) [(±)-Ipsenol],-1.33 ± 5,2 ± 2.8,-1.33 ± 6.1,19.3 ± 15,-2,-4,-1.33 ± 5,0 ± 5.3,0 ± 3.5,0.5 ± 1.9,-5.33 ± 2.3,-4,-8 ± 5.7
CC[C@H]1O[C@]2(C)CCC[C@H]1O2 (racemic) [(±)-exo-Brevicomin],-0.667 ± 4.2,2.5 ± 2.5,173 ± 40,-2.67 ± 5,6,0 ± 2,0 ± 2,-4 ± 2,-2,-1 ± 1.1,4 ± 12,2,-3.33 ± 2.3
CCCCCCO [1-Hexanol],18.7 ± 22,7 ± 5,6 ± 18,–,4,5.33 ± 1.1,-0.667 ± 3.1,0.5 ± 3.4,-1.33 ± 1.1,0 ± 1.6,2 ± 2,-6,-2.67 ± 6.1
C=CC(=C)CCC=C(C)C [Myrcene],-2 ± 2,0.5 ± 3,2 ± 10,-2 ± 3.5,128,3.33 ± 2.3,7.33 ± 7.6,0 ± 6,1.33 ± 9,2.5 ± 6.6,2.67 ± 4.2,-6,-2.67 ± 4.6
CC(=O)OCCC(C)C [3-Methylbutyl acetate],4.67 ± 4.2,3.33 ± 3.1,-2.67 ± 4.6,–,10,6.67 ± 5,-8 ± 5.3,1.33 ± 2.3,3.33 ± 3.1,0 ± 5.3,2,-6,-2 ± 3.5
C[C@]12CCC[C@](C)(OC1)O2 (racemic) [(±)-Frontalin],2 ± 5.3,1 ± 3.5,96 ± 57,2 ± 3.5,-8,1.33 ± 1.1,-1.33 ± 8.1,-2 ± 2,0 ± 7.2,0.5 ± 4.1,0 ± 4,0,-4 ± 4
CCCCCC=O [Hexanal],4.67 ± 3.1,0.5 ± 4.4,2.67 ± 7.6,–,4,2 ± 3.5,0.667 ± 3.1,-0.667 ± 1.1,-1.33 ± 9,-3 ± 2.6,-3.33 ± 4.2,2,3.33 ± 4.6
CC1=CCC(C(C)C)=CC1 [γ-Terpinene],-0.667 ± 3.1,-1 ± 4.2,3 ± 4.8,2 ± 8.7,6,117 ± 49,-2 ± 5.3,0.5 ± 6,-0.667 ± 6.1,-0.5 ± 1.9,0 ± 6,-6,-4 ± 3.5
C=Cc1ccccc1 [Styrene],5.33 ± 6.1,8.5 ± 18,6 ± 7.2,–,-2,18.7 ± 15,-6 ± 8.7,-1.33 ± 1.1,-4.67 ± 4.6,-0.5 ± 6.6,-1.33 ± 4.6,4,-6 ± 2.8
C=CC(C)(C)O [2-Methyl-3-buten-2-ol],0.667 ± 1.1,7 ± 11,3.33 ± 4.2,–,-8,1 ± 1.4,-4.67 ± 5,-4.67 ± 7,2 ± 2,-3.5 ± 7.2,3.33 ± 11,4,-6 ± 2.8
C=C1[C@@H]2CC[C@@H](C2)C1(C)C (racemic) [(±)-Camphene],-2 ± 2,1.5 ± 1,-2.67 ± 3.1,0 ± 2,0,-3 ± 1.4,-3.33 ± 8.3,0 ± 2,-3.33 ± 1.1,0 ± 3.6,3.33 ± 2.3,-4,0
C=C1CCC2(C(C)C)CC12 (racemic) [(±)-Sabinene],0.667 ± 3.1,6.5 ± 5.5,0.667 ± 3.1,3.33 ± 2.3,34,1.33 ± 6.4,0.667 ± 6.4,-1.33 ± 1.1,-1.33 ± 2.3,0.5 ± 1.9,1.33 ± 9.2,-4,-4 ± 5.3
CC1=CCC2CC1C2(C)C (stereo not drawn) [(+)-α-Pinene],3.33 ± 3.1,2.5 ± 3,-1.5 ± 6.8,–,4,2.67 ± 1.1,0 ± 12,-0.5 ± 4.7,0.667 ± 5.8,2 ± 2.8,-4 ± 4,-4,1.33 ± 7
CC12CCC(CC1=O)C2(C)C (racemic) [(±)-Camphor],125 ± 40,2 ± 5.7,5.33 ± 7,–,-6,6.67 ± 16,-2.67 ± 3.1,0,-6.67 ± 2.3,-1.5 ± 1,-2.67 ± 6.1,-2,1 ± 1.4
